For test [1], the system named is DLD1. As to the kind of experiment: cell viability (CellTiter-Glo) relative to plate median (fraction of plate median); higher = more viable cells. The note with it: 5 µM; treatment time 24 h; reporter: 7TFP. In a few lines:
(§1)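 Stable lentiviral TCF/Wnt firefly luciferase reporters (7TFP or TCF4/Wnt) were present in the colorectal cancer cell lines used. These cells received library compounds at a final 5 µM for 24 h, and parallel plates were read for firefly luciferase or CellTiterGlo luminescence. Each well was normalised to the plate median, and the value reported is the mean of two independent replicates.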

The subject of the next test is HCT116. Described as above. The note with it: 5 µM; treatment time 24 h; reporter: TCF4/Wnt. Put shortly:
as §1

For test [2], the system named is SW480. The test is described as above. The note with it: 5 µM; treatment time 24 h; reporter: 7TFP. Put shortly:
as §1

In test [3] the test system is DLD1. Briefly: TCF/Wnt firefly luciferase reporter signal relative to plate median (fraction of plate median); higher = higher Wnt reporter signal. The note with it: 5 µM; treatment time 24 h; reporter: 7TFP. Put shortly:
as §1

Test [4] concerns SW480. The description is as above. The note with it: 5 µM; treatment time 24 h; reporter: 7TFP. In a few lines:
as §1

Molecules are shown by their SMILES. ± gives the standard deviation of the averaged measurements.

For the molecule `C[C@H]1COC2=C1C(=O)C(=O)c1c2ccc2c1CCCC2(C)C`, the cell viability in the test with DLD1 [1] amounted to 1.15 ± 0.2; with HCT116, 1.12 ± 0.042; with SW480 [2], 1.08 ± 0.014. In addition, the figures for the “TCF/Wnt firefly luciferase reporter signal” value in the test with DLD1 [3] and in the test with SW480 [4] were 1.05 ± 0.096 and 0.906 ± 0.12, respectively.

On to `O=C(O[C@@H]1Cc2c(O)cc(O)cc2O[C@@H]1c1ccc(O)c(O)c1)c1cc(O)c(O)c(O)c1`, for which the cell viability with DLD1 [1] came to 0.946 ± 0.061; in the test on HCT116, 0.805 ± 0.24; with SW480 [2], 1.04 ± 0.1. For the same molecule, the results for the “TCF/Wnt firefly luciferase reporter signal” value in the test with DLD1 [3] and in the test with SW480 [4] were 1.03 ± 0.11 and 1.08 ± 0.021, respectively.

As for `C[N+]1(C)C[C@H](O)C[C@H]1C(=O)[O-]`, the results for the cell viability with DLD1 [1], in the test with HCT116 and in the test with SW480 [2] were 1.03 ± 0.014, 0.985 ± 0.035 and 0.967 ± 0.0099, respectively. For the same molecule, the “TCF/Wnt firefly luciferase reporter signal” value in the test on DLD1 [3] is 1.06 ± 0.035; in the test with SW480 [4] it was 0.869 ± 0.025.

As for `O=C1c2ccccc2C(=O)c2c(Cl)cccc21` [Chloro-Anthraquinone], the cell viability worked out at 1.01 ± 0.027 in the test on DLD1 [1], 0.993 ± 0.024 with HCT116 and 0.974 ± 0.017 in the test with SW480 [2]. Moreover, the entries for the “TCF/Wnt firefly luciferase reporter signal” value in the test with DLD1 [3] and with SW480 [4] were 1.03 ± 0.16 and 0.944 ± 0.14, respectively.

On to `CCC[C@@H]1C[C@@H](C(=O)N[C@@H]([C@H]2O[C@H](SC)[C@H](O)[C@@H](O)[C@H]2O)[C@H](C)Cl)N(C)C1`, for which the cell viability is 0.966 ± 0.15 in the test on DLD1 [1], 1 ± 0.042 with HCT116 and 1.07 ± 0.057 with SW480 [2]. The “TCF/Wnt firefly luciferase reporter signal” value came to 0.907 ± 0.028 in the test on DLD1 [3] and 1.04 ± 0.028 in the test on SW480 [4].

As for `C=CCSSSCC=C`, the cell viability stood at 1.05 ± 0.09 in the test on DLD1 [1], 1.09 ± 0.014 in the test on HCT116 and 0.99 ± 0.042 in the test on SW480 [2]. For the same molecule, the figures for the “TCF/Wnt firefly luciferase reporter signal” value with DLD1 [3] and with SW480 [4] were 1.02 ± 0.073 and 0.874 ± 0.013, respectively.

Turning to `C[C@@H]1C[C@H]2[C@@H]3C[C@H](F)C4=CC(=O)C=C[C@]4(C)[C@@]3(F)[C@@H](O)C[C@]2(C)[C@@]1(O)C(=O)CO`, the cell viability stood at 1.05 ± 0.057 in the test on DLD1 [1], 0.889 ± 0.02 in the test with HCT116 and 1.03 ± 0.028 with SW480 [2]. Moreover, the “TCF/Wnt firefly luciferase reporter signal” value turned out to be 1.02 ± 0.14 with DLD1 [3] and 0.986 ± 0.076 in the test on SW480 [4].

Take `O=C(O)c1ccc(S(=O)(=O)N(Cl)Cl)cc1`: the cell viability was 0.936 ± 0.027 with DLD1 [1], 1 ± 0.028 in the test with HCT116 and 0.8755 ± 0.0078 in the test with SW480 [2]. In addition, the figures for the “TCF/Wnt firefly luciferase reporter signal” value in the test with DLD1 [3] and in the test on SW480 [4] were 0.937 ± 0.052 and 0.876 ± 0.03, respectively.

Regarding `COc1ccc(C[C@H](N)C(=O)N[C@H]2[C@@H](O)[C@H](n3cnc4c(N(C)C)ncnc43)O[C@@H]2CO)cc1`, the cell viability worked out at 0.892 ± 0.1 in the test on DLD1 [1], 0.908 ± 0.04 in the test on HCT116 and 0.9485 ± 0.00071 in the test on SW480 [2]. In addition, the “TCF/Wnt firefly luciferase reporter signal” value in the test on DLD1 [3] stood at 0.999 ± 0.03; with SW480 [4] it was 1.05 ± 0.042.

`NC(=O)NC(=O)Cc1ccccc1`: the figures for the cell viability in the test on DLD1 [1], with HCT116 and with SW480 [2] were 1.02 ± 0.014, 1.16 ± 0.035 and 1.02 ± 0.037, respectively. Also, the “TCF/Wnt firefly luciferase reporter signal” value in the test on DLD1 [3] was found to be 1.12 ± 0.064; in the test with SW480 [4], 0.94 ± 0.08.

As for `C[C@]12CCC(=O)C=C1CC[C@@H]1[C@@H]2[C@@H](O)C[C@@]2(C)[C@H]1CC[C@]2(O)C(=O)COP(=O)(O)O`, the cell viability in the test on DLD1 [1] turned out to be 0.949 ± 0.0099; in the test on HCT116, 0.974 ± 0.065; with SW480 [2] it was 0.969 ± 0.03. Moreover, the “TCF/Wnt firefly luciferase reporter signal” value with DLD1 [3] came to 1.01 ± 0.025; in the test with SW480 [4], 1.07 ± 0.014.

Take `CCN(CC)CCCC(C)Nc1ccnc2cc(Cl)ccc12` (stereo not given): the cell viability worked out at 1.05 ± 0.096 in the test on DLD1 [1], 1.04 ± 0.12 in the test with HCT116 and 1.05 ± 0.028 with SW480 [2]. The figures for the “TCF/Wnt firefly luciferase reporter signal” value in the test on DLD1 [3] and in the test with SW480 [4] were 0.974 ± 0.024 and 1.045 ± 0.0071, respectively.

`C=C1C[C@H]2[C@@H]3C=C(C)C4=CC(=O)CC[C@]4(C)[C@H]3CC[C@]2(C)[C@@]1(OC(C)=O)C(C)=O`: the cell viability turned out to be 0.99 ± 0.042 in the test on DLD1 [1], 1 ± 0.11 with HCT116 and 1.01 in the test with SW480 [2]. For the same molecule, the “TCF/Wnt firefly luciferase reporter signal” value in the test on DLD1 [3] was 0.986 ± 0.076; with SW480 [4] it was 0.902 ± 0.094.

On to `C[C@](N)(Cc1ccc(O)c(O)c1)C(=O)O`, for which the cell viability stood at 0.981 ± 0.098 in the test with DLD1 [1], 0.996 ± 0.062 in the test on HCT116 and 1.03 ± 0.028 in the test on SW480 [2]. In addition, the “TCF/Wnt firefly luciferase reporter signal” value in the test on DLD1 [3] was 1.04 ± 0.087; in the test on SW480 [4] it was 1.03 ± 0.12.

Consider `CC(C)(Oc1ccc(C2CC2(Cl)Cl)cc1)C(=O)O` (stereo not given), for which the cell viability in the test on DLD1 [1] turned out to be 1.06 ± 0.05; in the test on HCT116 it was 0.968 ± 0.074; in the test with SW480 [2], 1.06 ± 0.014. For the same molecule, the “TCF/Wnt firefly luciferase reporter signal” value in the test on DLD1 [3] stood at 0.943 ± 0.18; in the test with SW480 [4], 0.963 ± 0.17.

Values taken from the supplement of paper PMC6522484.
